The nature of experiment [1]: small molecules captured by biotinylated probe aFSTL3 – biochemical, small-molecule microarray, fluorescence 635/667, stem cell growth factor project, primary screen (AID 1064).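 Also: measures binding of the biotinylated anti-FSTL3 antibody to printed compounds.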 The settings on record: higher = more signal.
The nature of experiment [2]: binders from COS7 lysate, DM2A8 probe, primary screen, torsin A project, cell lysate, small-molecule microarray, fluorescence 635/667 (AID 1065). The settings on record: higher = more signal, COS7 lysate expressing mutant human TOR1A.
Experiment [3] is described as follows: small molecules captured by biotinylated probe aFGF2 – biochemical, small-molecule microarray, fluorescence 635/667, stem cell growth factor project, primary screen (AID 1067).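 Also: measures binding of biotinylated aFGF2 protein to printed compounds on slides; z-score merges feature fluorescence and signal-to-noise across triplicate slides.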 The settings on record: higher = more signal.
The nature of experiment [4]: small molecules captured by biotinylated probe aFGF10 – biochemical, small-molecule microarray, fluorescence 635/667, stem cell growth factor project, primary screen (AID 1071).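 Also: score merges 667 nm spot intensity and signal to noise from triplicate slides.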 As to conditions: higher = more signal.
Experiment [5] concerns the target Neurogenic locus notch homolog protein 2 (Homo sapiens) (UniProt Q04721). Description: small molecules binding Notch2 protein – biochemical, small-molecule microarray, 635 nm fluorescence, stem cell growth factors, primary screen (AID 1073). As to conditions: higher = more signal.
The target in experiment [6] is Pro-neuregulin-1, membrane-bound isoform (Homo sapiens) (UniProt Q02297). Briefly: small molecules binding neuregulin-1 protein – biochemical, small-molecule microarray, fluorescence 635/667, psychiatric disease protein project, primary screen (AID 1075).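 Also: score combines 667 nm spot fluorescence with signal to noise.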 As to conditions: NRG1 binding, 635 nm fluorescence, higher = more signal.
The test system of experiment [7] is Neuregulin-1 EGF-like domain. Briefly: small molecules binding NRG1 EGF domain – biochemical, small-molecule microarray, 635 nm fluorescence, primary screen (AID 1081).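 Also: binding of the protein to compounds printed on small-molecule microarray slides.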 The settings on record: higher = more signal.
Experiment [8] is described as follows: FRG1 expression reporter modulators in myotubes – cell-based, C2C12 myotubes, firefly/Renilla luciferase, luminescence, FRG1 inhibition for FSHD, primary screen (AID 1084). The settings on record: FRG1 promoter luciferase, higher = more signal, called active from +8 up or from −8 down.
Experiment [9] in a line: small molecules captured by biotinylated probe aFST – biochemical, small-molecule microarray, fluorescence 635/667, stem cell growth factor project, primary screen (AID 1086).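 Also: score merges 667 nm fluorescence with signal-to-noise of each printed compound spot.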 As to conditions: higher = more signal.
Experiment [10] in a line: binders of probe aHhip on microarray, primary screen, stem cell growth factor project, biochemical, small-molecule microarray, fluorescence 635/667 (AID 1087).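 Also: score merges spot fluorescence at 667nm with spot signal to noise ratio.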 As to conditions: higher = more signal.
Experiment [11] relates to PRMT1 (protein arginine N-methyltransferase 1). Description: small molecules binding arginine methyltransferase PRMT1 – biochemical, small-molecule microarray, 635 nm fluorescence, primary screen (AID 1088).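 Also: binding of Prmt1 protein to compounds spotted on small-molecule microarray slides.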 The settings on record: higher = more signal.
Experiment [12] is described as follows: growth effects on S. cerevisiae YJM789 – YJM789 clinical isolate, OD600, 24 h, basal, primary screen (AID 1089).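 Also: growth of clinical yeast isolate S. cerevisiae YJM 789 seeded 1000 cells per well; test concentration not given here.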 As to conditions: higher = more signal, called active from +8 up or from −8 down.
Experiment [13] can be described thus: S. pombe growth modifiers, basal conditions – strain 972, OD600, 24 h, no modulator, primary screen (AID 1090).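 Also: basal condition with compound alone and no growth modifier present; test concentration not given here.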 As to conditions: S. pombe 972 growth, higher = more signal, called active from +8 up or from −8 down.
The nature of experiment [14]: budding yeast growth modifiers under rapamycin – strain BY4716, OD600, 96 h, primary screen (AID 1091). Also: test concentration not given here. The settings on record: S. cerevisiae BY4716 + rapamycin, higher = more signal, called active from +8 up or from −8 down.
The target in experiment [15] is Torsin-1A-interacting protein 2 (Homo sapiens) (UniProt Q8NFQ8). Description: small molecules binding lysate-expressed LULL1 – cell lysate, human LULL1 lysate, 635/667 nm fluorescence, primary screen (AID 1092).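 Also: probe is lysate of COS7 cells overexpressing human LULL1; score merges per-feature 667 nm fluorescence with signal-to-noise.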 As to conditions: small-molecule microarray, hLULL1 lysate binding, 635 nm fluorescence; higher = more signal.
Experiment [16] in a line: optical density change of DRC41 E. coli – strain DRC41, OD650, 24 h, E. coli filamentation project, primary screen (AID 1093).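 Also: MC1000 strain lacking acrAB efflux and sulA so SOS filamentation is blocked; test concentration not given here.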 As to conditions: E. coli DRC41 growth, higher = more signal, called active from +8 up or from −8 down.
Experiment [17] can be described thus: probe aLefty2 binding to arrayed compounds – biochemical, biotinylated probe, 635/667 nm fluorescence, primary screen (AID 1094).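 Also: score merges spot fluorescence near 667 nm with spot signal-to-noise ratio.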 The settings on record: small-molecule microarray, higher = more signal.
Experiment [18] has as its system Noggin (protein binding on small-molecule microarray). Description: small molecules binding Noggin protein – biochemical, 635/667 nm fluorescence, primary screen (AID 1095).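 Also: score merges 667 nm feature fluorescence with signal to noise over triplicate slides.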 As to conditions: 635 nm fluorescence, higher = more signal.
In experiment [19] the target is Neurogenic locus notch homolog protein 3 (Homo sapiens) (UniProt Q9UM47). Briefly: small molecules binding NOTCH3 protein – biochemical, 635/667 nm fluorescence, primary screen (AID 1096). The settings on record: small-molecule microarray, 635 nm fluorescence, higher = more signal.
A short description of experiment [20]: probe aEGFR binding to arrayed compounds – biochemical, biotinylated probe, 635/667 nm fluorescence, primary screen (AID 1097).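 Also: probe is a biotinylated anti-EGFR antibody binding compounds printed on slides; score combines fluorescence near 667 nm and signal to noise of each spot.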 The settings on record: small-molecule microarray, higher = more signal.

The source made the active and inactive calls.

Sequence of Torsin-1A-interacting protein 2 (Homo sapiens) (Q8NFQ8 whole entry, looked up): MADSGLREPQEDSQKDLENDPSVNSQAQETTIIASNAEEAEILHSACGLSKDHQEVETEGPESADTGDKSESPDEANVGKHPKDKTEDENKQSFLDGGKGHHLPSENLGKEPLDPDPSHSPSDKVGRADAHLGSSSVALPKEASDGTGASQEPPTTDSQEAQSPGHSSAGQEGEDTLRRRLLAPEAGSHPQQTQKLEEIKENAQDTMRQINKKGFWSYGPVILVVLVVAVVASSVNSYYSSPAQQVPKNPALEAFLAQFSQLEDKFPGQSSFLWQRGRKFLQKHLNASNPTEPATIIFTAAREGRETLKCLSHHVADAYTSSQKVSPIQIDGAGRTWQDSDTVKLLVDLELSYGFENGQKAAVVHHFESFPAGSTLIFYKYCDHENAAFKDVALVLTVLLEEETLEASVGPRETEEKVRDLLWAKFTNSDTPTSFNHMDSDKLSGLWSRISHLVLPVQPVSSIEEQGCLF
Sequence of Pro-neuregulin-1, membrane-bound isoform (Homo sapiens) (Q02297 whole entry, looked up, the tested form may be a part, canonical isoform): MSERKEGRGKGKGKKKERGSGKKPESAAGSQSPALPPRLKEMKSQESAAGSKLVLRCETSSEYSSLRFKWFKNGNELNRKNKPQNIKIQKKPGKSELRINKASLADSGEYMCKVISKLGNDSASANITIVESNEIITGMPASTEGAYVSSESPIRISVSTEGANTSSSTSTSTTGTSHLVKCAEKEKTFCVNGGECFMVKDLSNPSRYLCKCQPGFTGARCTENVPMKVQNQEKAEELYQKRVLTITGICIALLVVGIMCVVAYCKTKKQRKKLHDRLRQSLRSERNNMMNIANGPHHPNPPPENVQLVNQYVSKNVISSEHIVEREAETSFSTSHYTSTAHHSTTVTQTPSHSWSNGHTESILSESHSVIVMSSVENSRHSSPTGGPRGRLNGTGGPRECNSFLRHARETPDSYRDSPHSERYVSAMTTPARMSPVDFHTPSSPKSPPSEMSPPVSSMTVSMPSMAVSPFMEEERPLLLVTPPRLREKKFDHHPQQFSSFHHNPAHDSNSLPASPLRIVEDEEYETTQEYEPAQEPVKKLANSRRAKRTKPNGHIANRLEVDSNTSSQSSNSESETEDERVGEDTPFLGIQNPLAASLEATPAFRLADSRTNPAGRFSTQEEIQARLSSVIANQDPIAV
Sequence of Neurogenic locus notch homolog protein 3 (Homo sapiens) (Q9UM47 whole entry, looked up): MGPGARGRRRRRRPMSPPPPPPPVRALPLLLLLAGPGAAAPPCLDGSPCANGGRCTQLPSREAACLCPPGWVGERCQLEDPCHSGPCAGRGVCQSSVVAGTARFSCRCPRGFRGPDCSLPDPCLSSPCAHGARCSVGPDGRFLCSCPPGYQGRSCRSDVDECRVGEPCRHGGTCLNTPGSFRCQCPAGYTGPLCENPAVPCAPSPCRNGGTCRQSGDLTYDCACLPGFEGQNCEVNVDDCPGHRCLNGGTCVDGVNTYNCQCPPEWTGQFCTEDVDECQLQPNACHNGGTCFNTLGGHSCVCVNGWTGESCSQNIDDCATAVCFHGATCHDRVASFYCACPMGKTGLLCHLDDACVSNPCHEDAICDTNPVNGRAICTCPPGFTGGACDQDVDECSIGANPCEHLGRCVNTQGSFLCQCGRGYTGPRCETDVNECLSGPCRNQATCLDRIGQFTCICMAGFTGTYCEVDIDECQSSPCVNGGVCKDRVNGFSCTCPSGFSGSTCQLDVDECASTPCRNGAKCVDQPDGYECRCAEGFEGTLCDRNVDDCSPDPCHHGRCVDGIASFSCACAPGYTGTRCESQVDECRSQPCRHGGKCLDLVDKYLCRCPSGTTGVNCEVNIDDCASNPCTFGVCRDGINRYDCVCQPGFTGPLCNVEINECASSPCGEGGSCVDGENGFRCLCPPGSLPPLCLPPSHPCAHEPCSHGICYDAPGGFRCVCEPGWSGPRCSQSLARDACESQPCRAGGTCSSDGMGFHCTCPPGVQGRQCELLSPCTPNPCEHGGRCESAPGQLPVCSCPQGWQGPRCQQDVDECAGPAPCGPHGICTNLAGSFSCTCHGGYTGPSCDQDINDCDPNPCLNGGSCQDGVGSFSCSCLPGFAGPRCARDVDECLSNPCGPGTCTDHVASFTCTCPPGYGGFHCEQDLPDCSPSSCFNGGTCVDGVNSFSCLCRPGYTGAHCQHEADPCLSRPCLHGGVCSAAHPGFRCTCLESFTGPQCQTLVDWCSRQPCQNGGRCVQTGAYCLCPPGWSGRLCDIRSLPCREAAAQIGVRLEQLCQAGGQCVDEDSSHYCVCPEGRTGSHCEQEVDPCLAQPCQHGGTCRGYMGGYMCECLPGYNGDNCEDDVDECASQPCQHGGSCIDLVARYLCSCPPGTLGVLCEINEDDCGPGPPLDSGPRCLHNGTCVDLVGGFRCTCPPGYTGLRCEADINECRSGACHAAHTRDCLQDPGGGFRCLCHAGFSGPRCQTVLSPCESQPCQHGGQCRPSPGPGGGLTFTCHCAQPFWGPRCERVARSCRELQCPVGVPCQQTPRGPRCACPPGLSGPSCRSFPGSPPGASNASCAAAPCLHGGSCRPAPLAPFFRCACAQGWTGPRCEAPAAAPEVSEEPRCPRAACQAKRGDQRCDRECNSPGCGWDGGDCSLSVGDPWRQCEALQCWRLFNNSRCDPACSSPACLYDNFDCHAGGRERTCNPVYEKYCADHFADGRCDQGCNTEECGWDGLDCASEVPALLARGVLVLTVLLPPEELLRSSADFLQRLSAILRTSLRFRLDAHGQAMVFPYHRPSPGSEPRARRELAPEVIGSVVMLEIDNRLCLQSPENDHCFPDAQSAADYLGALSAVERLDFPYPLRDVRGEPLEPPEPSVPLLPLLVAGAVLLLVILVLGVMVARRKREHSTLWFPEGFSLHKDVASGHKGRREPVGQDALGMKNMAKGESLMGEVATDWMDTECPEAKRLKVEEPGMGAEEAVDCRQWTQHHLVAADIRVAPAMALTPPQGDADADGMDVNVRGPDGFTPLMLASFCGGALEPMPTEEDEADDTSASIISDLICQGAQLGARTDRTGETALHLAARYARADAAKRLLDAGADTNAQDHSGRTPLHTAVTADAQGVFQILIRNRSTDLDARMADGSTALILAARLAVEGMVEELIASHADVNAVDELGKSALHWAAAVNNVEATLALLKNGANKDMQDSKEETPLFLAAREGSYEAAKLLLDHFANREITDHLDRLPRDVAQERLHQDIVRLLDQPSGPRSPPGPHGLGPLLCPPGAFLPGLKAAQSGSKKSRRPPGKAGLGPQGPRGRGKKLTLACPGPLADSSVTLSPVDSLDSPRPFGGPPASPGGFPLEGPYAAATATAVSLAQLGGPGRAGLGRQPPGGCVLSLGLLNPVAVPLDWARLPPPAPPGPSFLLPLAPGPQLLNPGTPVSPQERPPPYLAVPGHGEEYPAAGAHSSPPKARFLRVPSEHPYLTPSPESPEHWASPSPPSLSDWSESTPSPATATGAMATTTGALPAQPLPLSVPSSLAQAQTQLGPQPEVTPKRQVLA

Take `CCCCCCC#C[Si](O[C@H](c1ccccc1)c1cn([C@H](C)c2ccccc2)nn1)(C(C)C)C(C)C`: the composite z-score is -0.0028 in experiment [1]; 0.247 in experiment [2]; -0.083 in [3]; 0.291 in experiment [4]; 0.315 in [5]; 0.114 in [6]. Further, the composite z-score is -0.333 in [7]; -0.495 in [9]; 0.0147 in experiment [10]; 0.789 in experiment [11]; 0.828 in experiment [15]; -0.211 in experiment [17]. Besides, the composite z-score in experiment [18] was 0.476; in experiment [19], 0.579; in experiment [20], -0.099. Moreover, the z-score is -0.532 (inactive) in [8]; -0.285 (inactive) in [12]; 0.994 (inactive) in experiment [13]; -0.0401 (inactive) in experiment [14]; 1.33 (inactive) in experiment [16].

Turning to `CC(C)C(=C=CC[C@H](O)c1ccccc1OCCO)CCO`, the composite z-score in experiment [1] was 0.0409; in experiment [2], -0.0204; in experiment [3], -0.152; in experiment [4] it was 0.161; in experiment [5], -0.679; in [6], 0.319. The composite z-score in experiment [7] was 0.614; in [9], -0.0031; in [10], -0.0994; in [11] it was 1.35; in [15], 2.48; in [17], 0.0349. Besides, the composite z-score was -0.143 in experiment [18], -0.131 in [19] and -0.0915 in [20]. The z-score is 0.129 (inactive) in experiment [8]; -0.655 (inactive) in experiment [12]; -0.39 (inactive) in experiment [13]; -0.236 (inactive) in [14]; -0.105 (inactive) in experiment [16].

Regarding `C=CCN1C(=O)[C@@]2(O[C@@H](CCO)[C@H]([Si](C)(C)c3ccc(OC)cc3)[C@H]2C)c2cc(N3C(=O)COc4ccccc43)ccc21`, the composite z-score in [1] is -0.351; in experiment [2] it was 0.28; in experiment [3], -0.0293; in experiment [4], 1.02; in [5], 0.227; in experiment [6] it was 1.02. The composite z-score in [7] was 0.746; in [9], 0.975; in [10], -0.358; in experiment [11] it was 1.45; in experiment [15], 1.81; in [17] it was -0.275. Also, the composite z-score is 0.17 in experiment [18], 0.4 in experiment [19] and -0.178 in [20]. Also, the z-score in experiment [8] was -1.54 (inactive); in experiment [12] it was 1.64 (inactive); in experiment [13], 0.842 (inactive); in [14], 35.4 (active); in experiment [16] it was 0.375 (inactive).

`O=C1OCC=C[C@H]2OC34C=CCN(c5ccc6ccccc6c5)C(=O)[C@H]3N(CCO)C(=O)[C@@H]4[C@@H]12` (stereo not given in full): the composite z-score in [1] was 0.982; in [2], -2.22; in experiment [3], -0.166; in [4], -0.361; in experiment [5] it was -1.4; in experiment [6], 1.7. Further, the composite z-score in experiment [7] is 1.39; in [9], -0.127; in experiment [10], -0.27; in experiment [11], 0.491; in experiment [15], 0.951; in [17], -0.0841. The composite z-score in [18] was -1.58; in experiment [19] it was -0.127; in experiment [20], -0.281. In addition, the z-score was 1.18 (inactive) in [8]; 0.689 (inactive) in experiment [12]; 0.0739 (inactive) in experiment [13]; -0.409 (inactive) in experiment [14]; -0.746 (inactive) in experiment [16].

For `O=C1C2C=CC(C(O)C3CC=CCC3)N(n3cnnc3)C2C(=O)N1Cc1ccccc1` (stereo not given), the composite z-score is 0.61 in experiment [1]; 0.43 in experiment [2]; -0.158 in experiment [3]; -1.03 in [4]; -1.23 in experiment [5]; 0.998 in [6]. Moreover, the composite z-score is 0.518 in experiment [7]; -0.354 in experiment [9]; 0.12 in experiment [10]; 1.07 in experiment [11]; 1.09 in experiment [15]; -0.223 in experiment [17]. Besides, the figures for the composite z-score in [18], in [19] and in experiment [20] were -1.05, -0.686 and -0.314, respectively. For the same molecule, the z-score in experiment [8] was 0.37 (inactive); in experiment [12], -0.504 (inactive); in experiment [13], 0.196 (inactive); in experiment [14], 0.0633 (inactive); in [16], -1.09 (inactive).
